From PubChem BioAssay (NCI) come the findings set out here.

Assay in all cases: NCI-60 one-dose screen, 48 h (100 = growth as untreated, 0 = no growth, -100 = all killed)
One test deals with HT29 colon. As to conditions: 10 µM unless noted.
Another test deals with SNB-75 CNS. As to conditions: 10 µM unless noted.
For the next test, the system named is SNB-19 CNS. As to conditions: 10 µM unless noted.
In the next test the test system is PC-3 prostate. The note with it: 10 µM unless noted.
In a further test the test system is SK-MEL-5 melanoma. The note with it: 10 µM unless noted.
Another test relates to UACC-62 melanoma. The note with it: 10 µM unless noted.
Another test has as its system LOX IMVI melanoma. The note with it: 10 µM unless noted.
In another test the test system is SK-MEL-28 melanoma. As to conditions: 10 µM.
The subject of a further test is SK-MEL-2 melanoma. The note with it: 10 µM unless noted.
A further test deals with SN12C renal. The note with it: 10 µM unless noted.
The next test relates to UO-31 renal. As to conditions: 10 µM unless noted.
The subject of another test is TK-10 renal. The note with it: 10 µM unless noted.
In another test the test system is ACHN renal. As to conditions: 10 µM unless noted.
The next test deals with CAKI-1 renal. The note with it: 10 µM unless noted.
The next test relates to A498 renal. The note with it: 10 µM unless noted.
In a further test the test system is CCRF-CEM leukemia. As to conditions: 10 µM unless noted.
The test system of the next test is MOLT-4 leukemia. The note with it: 10 µM unless noted.
For another test, the system named is SR leukemia. The note with it: 10 µM unless noted.
For a further test, the system named is EKVX NSCLC. As to conditions: 10 µM unless noted.

About 83,000 compounds went through this panel and 20% of them were active in at least one assay; those are over-represented in the sample as a whole.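 Growth was measured after 48 h exposure to one concentration of compound in 96-well plates. Values under 10 count as active.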 A number with no mark means an inactive call. Activity calls are given as the source filed them.

On to `O=C1/C(=C/c2ccc(O)cc2)COc2ccc(O)cc21`, for which the growth was 98.3% in the test on HT29 colon; 96.4% with SNB-75 CNS; 99.9% in the test on SNB-19 CNS; 94.3% with PC-3 prostate; 102% with SK-MEL-5 melanoma; 92.8% with UACC-62 melanoma. In addition, the growth was 70.1% with LOX IMVI melanoma; 105% in the test on SK-MEL-28 melanoma; 114% in the test on SK-MEL-2 melanoma; 96.7% with SN12C renal; 87.5% with UO-31 renal; 115% in the test on TK-10 renal. In addition, the growth with ACHN renal is 96.5%; with CAKI-1 renal it was 103%; in the test with A498 renal, 103%; in the test with CCRF-CEM leukemia it was 76.7%; in the test on MOLT-4 leukemia, 93.7%; in the test with SR leukemia it was 33%.
As to `O=c1oc2ccc(Cl)cc2c(=O)n1-c1ccc(F)cc1F`, the growth with HT29 colon is 86.6%; in the test with SNB-75 CNS, -12% (active); in the test on SNB-19 CNS, 13.6%; in the test with PC-3 prostate, 2.49% (active); in the test with SK-MEL-5 melanoma, -66.9% (active); in the test on UACC-62 melanoma it was 3.47% (active). For the same compound, the growth in the test with LOX IMVI melanoma is 17.8%; in the test with SK-MEL-28 melanoma, 21.8%; in the test with SK-MEL-2 melanoma it was -26.4% (active); with EKVX NSCLC, 36.2%; in the test with SN12C renal, 4.19% (active); in the test with UO-31 renal it was -1.33% (active). In addition, the growth in the test on TK-10 renal was 21%; in the test on ACHN renal, 4.18% (active); with CAKI-1 renal, -14% (active); with A498 renal, -35.4% (active); in the test with CCRF-CEM leukemia, 13.7%; in the test with MOLT-4 leukemia it was 9.73% (active).
On to `CCCCCCC(O)(c1ccc(F)cc1)C(CN1CCOCC1)c1ccccc1` (centres undefined), for which the growth with HT29 colon was 33.1%; in the test on SNB-75 CNS it was 32.8%; in the test with SNB-19 CNS it was 42%; in the test on PC-3 prostate, 15.4%; in the test with SK-MEL-5 melanoma it was 52.8%; in the test on UACC-62 melanoma, 22.6%. For the same compound, the growth is 29.5% in the test on LOX IMVI melanoma; 68.1% in the test on SK-MEL-28 melanoma; 36.4% in the test with SK-MEL-2 melanoma; 35.3% in the test on SN12C renal; 19.4% with UO-31 renal; 34.2% in the test with TK-10 renal. For the same compound, the growth with ACHN renal was 23.7%; with CAKI-1 renal, 33.1%; with A498 renal, 50%; in the test with CCRF-CEM leukemia it was 18.1%; in the test on MOLT-4 leukemia, 17.7%; in the test with SR leukemia, 23.2%.
On to `NC1C(N)C(N)C1N` (centres undefined), for which the growth with HT29 colon was 106%; in the test on SNB-75 CNS, 71.8%; with SNB-19 CNS, 94.3%; in the test with PC-3 prostate it was 96.1%; in the test with SK-MEL-5 melanoma it was 113%; with UACC-62 melanoma it was 99.1%. Besides, the growth in the test with LOX IMVI melanoma is 95.1%; in the test with SK-MEL-2 melanoma, 92%; in the test with EKVX NSCLC it was 121%; with SN12C renal it was 96.8%; in the test with UO-31 renal it was 77.9%; with ACHN renal, 96.8%. Also, the growth is 101% with CAKI-1 renal; 116% with A498 renal; 85.1% in the test with CCRF-CEM leukemia; 83.7% in the test on MOLT-4 leukemia; 86.8% in the test on SR leukemia.
With `O=C(Nc1ccc(F)cc1F)c1cc(Cl)ccc1O`, the growth with HT29 colon was 31.4%; with SNB-75 CNS, -8.57% (active); with SNB-19 CNS, 16.2%; in the test with PC-3 prostate, 6.06% (active); in the test on SK-MEL-5 melanoma, -67.5% (active); in the test with UACC-62 melanoma, 7.39% (active). Moreover, the growth in the test with LOX IMVI melanoma was 14.5%; with SK-MEL-28 melanoma it was 25.3%; with SK-MEL-2 melanoma it was -25.6% (active); with EKVX NSCLC, 34.2%; in the test on SN12C renal, 2.94% (active); in the test on UO-31 renal, -0.334% (active). Further, the growth in the test on TK-10 renal was 17.4%; with ACHN renal, 4.87% (active); in the test with CAKI-1 renal, -14.7% (active); in the test with A498 renal, -34.4% (active); in the test on CCRF-CEM leukemia it was 15.4%; in the test with MOLT-4 leukemia, 8.79% (active).
As to `FC(F)(F)c1cccc(CNC2CCN(CCc3ccccc3)CC2)c1`, the growth is 46.9% in the test with HT29 colon; 71.2% with SNB-75 CNS; 91.7% with SNB-19 CNS; 25.2% in the test on PC-3 prostate; 90% in the test on SK-MEL-5 melanoma; 86.4% in the test with UACC-62 melanoma. For the same compound, the growth in the test with LOX IMVI melanoma was 56%; with SK-MEL-28 melanoma it was 85.1%; in the test with SK-MEL-2 melanoma, 91%; in the test with SN12C renal it was 85.4%; in the test on UO-31 renal, 56.3%; with TK-10 renal, 79.8%. Also, the growth in the test with ACHN renal was 90.7%; in the test on CAKI-1 renal, 60.2%; in the test on A498 renal it was 60.4%; in the test with CCRF-CEM leukemia it was 13.2%; in the test on MOLT-4 leukemia, 54.3%; with SR leukemia it was 29.3%.
Regarding `CCOC(=O)C(CC(=O)O)=C(C(=O)OCC)C(=O)OCC`, the growth is 134% with HT29 colon; 91.8% with SNB-75 CNS; 109% in the test with SNB-19 CNS; 112% with PC-3 prostate; 113% with UACC-62 melanoma; 106% in the test on LOX IMVI melanoma. The growth is 101% in the test with SK-MEL-28 melanoma; 128% in the test on SK-MEL-2 melanoma; 104% in the test on SN12C renal; 98.8% in the test on UO-31 renal; 120% in the test on TK-10 renal; 105% in the test on ACHN renal. Further, the growth was 99.6% in the test on CAKI-1 renal; 104% with A498 renal; 110% in the test with CCRF-CEM leukemia; 95.8% in the test with MOLT-4 leukemia; 95.8% in the test on SR leukemia.
Turning to `CCOC(=O)C1=C(C)c2ccc(OC)c(OC)c2C1`, the growth in the test with HT29 colon is 95%; with SNB-75 CNS it was 89.9%; in the test with SNB-19 CNS it was 104%; in the test with PC-3 prostate, 102%; with SK-MEL-5 melanoma it was 96.3%; in the test with UACC-62 melanoma, 98.5%. In addition, the growth with LOX IMVI melanoma was 96.1%; in the test on SK-MEL-2 melanoma it was 89.5%; in the test with EKVX NSCLC, 98.8%; in the test on SN12C renal it was 108%; in the test on UO-31 renal, 95.5%; in the test on TK-10 renal it was 87.2%. The growth with ACHN renal was 103%; in the test on CAKI-1 renal it was 100%; in the test on A498 renal it was 96.3%; in the test on CCRF-CEM leukemia, 93%; in the test on MOLT-4 leukemia it was 87.7%; in the test with SR leukemia, 73.4%.
Regarding `FC(F)(F)c1cccc(Nc2nc(-c3ccccc3)nc3ncccc23)c1`, the growth was 15% in the test on HT29 colon; 91.4% with SNB-75 CNS; 100% in the test on SNB-19 CNS; 6.17% (active) with PC-3 prostate; -91.4% (active) in the test with SK-MEL-5 melanoma; -50.6% (active) with UACC-62 melanoma. For the same compound, the growth is -84.6% (active) in the test on SK-MEL-28 melanoma; 104% with SK-MEL-2 melanoma; 75.8% in the test with SN12C renal; 82.4% with UO-31 renal; 94.2% in the test on TK-10 renal; 76.2% in the test with ACHN renal. The growth was 40.4% in the test on CAKI-1 renal; -4.48% (active) in the test on A498 renal; -21.6% (active) with CCRF-CEM leukemia; 7.45% (active) in the test on MOLT-4 leukemia; -37.4% (active) in the test on SR leukemia.
